# Compounds without any hit were thinned out: in the full panel of roughly 79,000, 15% have a hit. Values without a mark were called inactive. Calls of active or inactive are those of the source. No stated cut-off is given here; in the data, active means growth inhibition above about 70%; inactive means the rest.
# Legend:
# [1] = NCI Yeast Anticancer Drug Screen. Data for the rad52 strain (AID 147);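 further: 0% = growth of vehicle-treated control cultures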; details: S. cerevisiae rad52 mutant growth inhibition, stronger effect = higher value
# Method in brief: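 Compounds are applied to a genetically defined yeast strain lacking normal DNA damage repair, and inhibition of growth is expressed relative to cultures given vehicle only.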
# [2] = NCI Yeast Anticancer Drug Screen. Data for the wt1 strain (AID 149);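 further: 0% = growth of vehicle-treated wt1 cultures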; details: S. cerevisiae wt1 strain (SPY 50644) growth inhibition, stronger effect = higher value
# Method in brief: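 Compounds are added to wt1 yeast cultures. Growth is then measured. Inhibition is expressed relative to vehicle-treated controls.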
# [3] = NCI Yeast Anticancer Drug Screen. Data for the rad50EPP+ strain (AID 151);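 further: 0% = growth of vehicle-treated control cultures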; details: S. cerevisiae rad50 mutant strain, stronger effect = higher value
# Method in brief: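 Compounds were applied to the rad50EPP+ yeast strain, which bears a defined DNA repair alteration, and growth inhibition was determined relative to vehicle-treated cultures.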
# [4] = NCI Yeast Anticancer Drug Screen. Data for the rad50 strain (AID 155);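 further: 0% = growth of vehicle-only cultures of the same strain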; details: S. cerevisiae rad50 strain growth inhibition, stronger effect = higher value
# Method in brief: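 Inhibition values express reduced yeast growth in compound-treated cultures relative to vehicle-treated controls.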
# [5] = NCI Yeast Anticancer Drug Screen. Data for the mec2-1 strain (AID 157); details: S. cerevisiae mec2-1 strain, stronger effect = higher value
# Method in brief: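 Strain: mec2-1 (DNA repair/cell cycle alteration). Compound exposure, then growth measured; inhibition expressed relative to vehicle.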
# [6] = NCI Yeast Anticancer Drug Screen. Data for the rad14 strain (AID 159);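 further: 0% = growth of vehicle-treated control cultures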; details: S. cerevisiae rad14 strain growth inhibition, stronger effect = higher value
# Method in brief: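 A mutant yeast strain defective in DNA damage repair is treated with compound; inhibition of its growth is scored against untreated, vehicle-exposed cultures.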
# [7] = NCI Yeast Anticancer Drug Screen. Data for the sgs1 mgt1 strain (AID 161);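 further: 0% = growth of cultures given vehicle only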; details: S. cerevisiae sgs1 mgt1 strain, stronger effect = higher value
# Method in brief: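 Mutant yeast exposed to compound; growth scored against vehicle-only wells.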
# [8] = NCI Yeast Anticancer Drug Screen. Data for the cln2 rad14 strain (AID 165);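 further: 0% = growth equal to vehicle treated cultures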; details: S. cerevisiae cln2 rad14 strain, stronger effect = higher value
# Method in brief: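 Compounds are applied to the cln2 rad14 yeast strain, and growth is then compared with that of vehicle-treated cultures to give inhibition.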
# [9] = NCI Yeast Anticancer Drug Screen. Data for the bub3 strain (AID 167); details: S. cerevisiae bub3 mutant strain, stronger effect = higher value
# Method in brief: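 Steps: expose the mutant yeast strain to compound; grow alongside vehicle-treated cultures; measure growth; express inhibition against the vehicle cultures.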
# [10] = NCI Yeast Anticancer Drug Screen. Data for the wt2 strain (AID 169);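 further: 0% = growth of vehicle-treated yeast cultures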; details: S. cerevisiae wt2 strain growth inhibition, stronger effect = higher value
# Method in brief: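 This strain belongs to a panel of yeast strains with defined genetic alterations in DNA damage repair or cell cycle control. Compounds are applied, and growth inhibition is measured against vehicle-treated cultures.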
# [11] = NCI Yeast Anticancer Drug Screen. Data for the mlh1 strain (AID 171);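 further: 0% = growth of vehicle-treated control cultures of the same strain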; details: S. cerevisiae mlh1 strain growth inhibition, stronger effect = higher value
# Method in brief: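 Growth of the mutant yeast strain after compound exposure, expressed as inhibition relative to vehicle-only controls.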
# [12] = NCI Yeast Anticancer Drug Screen. Data for the sgs1 strain (AID 173);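 further: 0% = growth of vehicle-only control cultures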; details: S. cerevisiae sgs1 mutant, stronger effect = higher value
# Method in brief: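 Growth of a yeast strain bearing a defined genetic alteration is measured after compound treatment. Inhibition is expressed relative to vehicle-only controls.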
# [13] = NCI Yeast Anticancer Drug Screen. Data for the mlh1 rad18 strain (AID 175); details: S. cerevisiae mlh1 rad18 strain growth inhibition, stronger effect = higher value
# Method in brief: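 Read-out is yeast growth inhibition, calculated against vehicle-only controls. The compound was applied to a strain engineered with DNA damage repair alterations.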
# [14] = NCI Yeast Anticancer Drug Screen. Data for the rad18 strain (AID 177); details: S. cerevisiae rad18 mutant growth inhibition, stronger effect = higher value
# Method in brief: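 Growth of the mutant yeast strain after compound exposure, normalised to vehicle-only cultures.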
# [15] = at 5.0 µM (retest, dose inferred, filed as 0.5)
# [16] = at 50.0 µM (retest, dose inferred, filed as 5.0)
smiles,measurement,setting,value
CCOC(=O)c1csc(Br)n1,growth inhibition,[1]; at 1.2 µM,-2%
same,growth inhibition,[1]; at 3.7 µM,-3%
same,growth inhibition,[1]; at 11.0 µM,-7%
same,growth inhibition,[1]; at 33.0 µM,-5%
same,growth inhibition,[1]; at 100.0 µM,-9%
same,growth inhibition,[2]; at 1.2 µM,3%
same,growth inhibition,[2]; at 3.7 µM,-3%
same,growth inhibition,[2]; at 11.0 µM,-3%
same,growth inhibition,[2]; at 33.0 µM,-3%
same,growth inhibition,[2]; at 100.0 µM,-5%
same,growth inhibition,[3]; at 1.2 µM,-2%
same,growth inhibition,[3]; at 3.7 µM,4%
same,growth inhibition,[3]; at 11.0 µM,-2%
same,growth inhibition,[3]; at 33.0 µM,0%
same,growth inhibition,[3]; at 100.0 µM,-4%
same,growth inhibition,[4]; at 1.2 µM,-5%
same,growth inhibition,[4]; at 3.7 µM,1%
same,growth inhibition,[4]; [15],-4%
same,growth inhibition,[4]; at 11.0 µM,0%
same,growth inhibition,[4]; at 33.0 µM,-1%
same,growth inhibition,[4]; [16],-3%
same,growth inhibition,[4]; at 50.0 µM,98.6% (active)
same,growth inhibition,[4]; at 100.0 µM,-12%
same,growth inhibition,[5]; at 1.2 µM,-7%
same,growth inhibition,[5]; at 3.7 µM,-2%
same,growth inhibition,[5]; [15],-16%
same,growth inhibition,[5]; at 11.0 µM,-3%
same,growth inhibition,[5]; at 33.0 µM,-5%
same,growth inhibition,[5]; [16],-7%
same,growth inhibition,[5]; at 50.0 µM,99.5% (active)
same,growth inhibition,[5]; at 100.0 µM,-3%
same,growth inhibition,[6]; at 1.2 µM,0%
same,growth inhibition,[6]; at 3.7 µM,2%
same,growth inhibition,[6]; at 11.0 µM,-2%
same,growth inhibition,[6]; at 33.0 µM,-4%
same,growth inhibition,[6]; at 100.0 µM,-8%
same,growth inhibition,[7]; [15],-18%
same,growth inhibition,[7]; [16],-6%
same,growth inhibition,[7]; at 50.0 µM,97.8% (active)
same,growth inhibition,[8]; [15],-8%
same,growth inhibition,[8]; [16],39%
same,growth inhibition,[8]; at 50.0 µM,83.5% (active)
same,growth inhibition,[9]; at 1.2 µM,-5%
same,growth inhibition,[9]; at 3.7 µM,-4%
same,growth inhibition,[9]; [15],-11%
same,growth inhibition,[9]; at 11.0 µM,-6%
same,growth inhibition,[9]; at 33.0 µM,-6%
same,growth inhibition,[9]; [16],-7%
same,growth inhibition,[9]; at 50.0 µM,99% (active)
same,growth inhibition,[9]; at 100.0 µM,-14%
same,growth inhibition,[10]; at 1.2 µM,-2%
same,growth inhibition,[10]; at 3.7 µM,-2%
same,growth inhibition,[10]; at 11.0 µM,-2%
same,growth inhibition,[10]; at 33.0 µM,-4%
same,growth inhibition,[10]; at 100.0 µM,-4%
same,growth inhibition,[11]; at 1.2 µM,3%
same,growth inhibition,[11]; at 3.7 µM,-7%
same,growth inhibition,[11]; at 11.0 µM,0%
same,growth inhibition,[11]; at 33.0 µM,3%
same,growth inhibition,[11]; at 100.0 µM,0%
same,growth inhibition,[12]; at 1.2 µM,-2%
same,growth inhibition,[12]; at 3.7 µM,-2%
same,growth inhibition,[12]; at 11.0 µM,-1%
same,growth inhibition,[12]; at 33.0 µM,-3%
same,growth inhibition,[12]; at 100.0 µM,-6%
same,growth inhibition,[13]; [15],-16%
same,growth inhibition,[13]; [16],-18%
same,growth inhibition,[13]; at 50.0 µM,78.3% (active)
same,growth inhibition,[14]; at 1.2 µM,-1%
same,growth inhibition,[14]; at 3.7 µM,-3%
same,growth inhibition,[14]; at 11.0 µM,1%
same,growth inhibition,[14]; at 33.0 µM,-4%
same,growth inhibition,[14]; at 100.0 µM,-14%

# Reference: PubChem BioAssay (NCI)
